Test results published in PubChem BioAssay AID720700 (The Scripps Research Institute Molecular Screening Center, 2013).
The campaign covered roughly 370,000 compounds. About 3,100 (0.84%) were called active. This is one part of a sample in which actives are shown more often than they occur. Values without a mark were called inactive. Rule as the data show it: active = inhibition above about 9.5%; inactive = the rest.

Biological target: 1-phosphatidylinositol 4,5-bisphosphate phosphodiesterase gamma-1 (Homo sapiens) (UniProt P19174)
Sequence (P19174 whole entry, looked up): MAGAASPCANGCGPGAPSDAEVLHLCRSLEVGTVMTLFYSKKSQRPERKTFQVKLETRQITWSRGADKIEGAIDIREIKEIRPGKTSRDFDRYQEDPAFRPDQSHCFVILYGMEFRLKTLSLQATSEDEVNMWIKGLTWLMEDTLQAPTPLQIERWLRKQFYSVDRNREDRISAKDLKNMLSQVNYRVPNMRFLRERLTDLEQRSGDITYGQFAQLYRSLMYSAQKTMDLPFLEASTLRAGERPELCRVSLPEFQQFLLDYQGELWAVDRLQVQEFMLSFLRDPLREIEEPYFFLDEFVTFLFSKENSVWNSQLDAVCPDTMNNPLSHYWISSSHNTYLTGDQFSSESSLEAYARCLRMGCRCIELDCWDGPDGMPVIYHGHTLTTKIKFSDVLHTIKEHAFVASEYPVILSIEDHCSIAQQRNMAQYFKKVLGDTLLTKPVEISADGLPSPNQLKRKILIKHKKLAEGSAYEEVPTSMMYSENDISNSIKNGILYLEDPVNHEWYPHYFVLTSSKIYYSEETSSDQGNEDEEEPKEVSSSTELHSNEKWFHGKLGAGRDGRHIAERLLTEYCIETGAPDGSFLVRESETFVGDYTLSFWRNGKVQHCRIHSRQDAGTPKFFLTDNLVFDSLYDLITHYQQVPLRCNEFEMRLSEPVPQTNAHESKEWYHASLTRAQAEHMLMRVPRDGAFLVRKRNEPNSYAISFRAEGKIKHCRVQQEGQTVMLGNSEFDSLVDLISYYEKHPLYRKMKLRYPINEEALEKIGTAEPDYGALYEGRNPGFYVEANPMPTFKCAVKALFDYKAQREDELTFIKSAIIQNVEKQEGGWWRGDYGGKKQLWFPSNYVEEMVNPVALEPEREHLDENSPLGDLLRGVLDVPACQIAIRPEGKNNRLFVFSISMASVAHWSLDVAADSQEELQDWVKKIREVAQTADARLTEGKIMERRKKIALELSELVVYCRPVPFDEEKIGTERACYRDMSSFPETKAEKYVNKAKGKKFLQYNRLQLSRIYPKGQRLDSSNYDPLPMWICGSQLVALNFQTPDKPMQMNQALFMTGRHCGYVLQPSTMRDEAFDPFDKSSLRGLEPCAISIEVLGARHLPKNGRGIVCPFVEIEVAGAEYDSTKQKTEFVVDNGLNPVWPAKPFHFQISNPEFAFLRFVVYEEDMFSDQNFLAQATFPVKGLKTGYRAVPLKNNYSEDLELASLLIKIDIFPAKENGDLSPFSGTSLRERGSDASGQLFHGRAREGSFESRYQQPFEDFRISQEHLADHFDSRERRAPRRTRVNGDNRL
Test: blockers of human PLCG1 activity – biochemical, fluorescence, purified enzyme, primary screen (AID 720700)
Conditions: purified PLC-gamma1, fluorogenic substrate, at 12.2 µM, active compounds read high

Row | SMILES | inhibition
1 | O=C(O)C1CCCCC1C(=O)N1CCN(S(=O)(=O)c2ccc(F)cc2)CC1 (configuration not stated) | 4.99%
2 | CN(C)[C@H]1CCN(c2cccc3c2S(=O)(=O)N2CC[C@H](C2)O3)C1 | 1.23%
3 | C=CCN1C(=O)[C@H](CC(=O)N2CCN(C(=O)OCC)CC2)[C@@]2(C(=O)OCC)CCCC=C12 | 0.46%
4 | COP(=O)(O)CNC(=O)OCc1ccccc1 | 2.2%
5 | CCC(CO)Nc1cccc2c1S(=O)(=O)N(Cc1cn(Cc3ccccc3C(F)(F)F)nn1)Cc1ccccc1O2 (configuration not stated) | -5.47%
6 | CCOC(=O)c1csc(NC(=O)C2CCCN(S(=O)(=O)c3ccc(Cl)s3)C2)n1 (configuration not stated) | 6.52%
7 | CC1(C(=O)NCc2ccccc2)CSCC(=O)N1CCCn1ccnc1 (configuration not stated) | 0.21%
8 | O=C(C[C@H]1C(=O)N(c2ccc(F)c(F)c2)C[C@@H]1Cc1ccccc1)Nc1ccccc1 | 17.8% (active)
9 | C[C@@H]1ON(C)[C@H]2C[C@H]3c4[nH]c5cccc(-c6ccc7c(c6)OCO7)c5c4CCN3C[C@@H]12 | -51.7%
10 | O=S(=O)(NCCCN1CCOCC1)c1ccc(F)c(Cl)c1 | -0.87%
11 | CC(=O)C1=C(O)C(=O)N(c2ccc(Br)cc2)C1c1ccc([N+](=O)[O-])cc1 (configuration not stated) | 2.17%
12 | CCC1S/C(=N/N=C/c2ccco2)NC1=O (configuration not stated) | 10.6% (active)
13 | O=C(OCC#CCSc1nnc(-c2ccco2)o1)c1ccc(F)cc1 | -0.72%
14 | CCCCn1c(SCC(=O)N2CCC(C(=O)OCC)CC2)nc2cc(S(N)(=O)=O)ccc21 | 0.98%
15 | CCOC(=O)CNC(=O)/C=C/c1c(Cl)cccc1Cl | 0.18%
16 | O=C(OCC(=O)N1CCN(c2ccccc2)CC1)c1ccc([N+](=O)[O-])s1 | -1.31%
17 | C=CCN1C(=O)[C@@H](CC(=O)N2CCN(C(=O)c3ccco3)CC2)[C@]2(C(=O)OC)CCCCC=C12 | -0.31%
18 | O=C(NCc1ccccc1)[C@@H]1CCCN1C(=O)[C@H]1CCCN1C(=O)c1cccc(Cl)c1 | 0.25%
19 | O=C(CC(=O)N/N=C\c1cccc(Cl)c1Cl)NCc1ccccc1 | -0.34%
20 | Nc1nc(NCC(=O)O)nc(N2CCCCCC2)c1[N+](=O)[O-] | 9.71% (active)
21 | C/C(=N\NC(=O)c1cccc(N2CCCC2=O)c1)c1ccc(N)cc1 | 1.08%

Row | SMILES | inhibition
22 | COc1cc(NC(=O)C2CCCN(S(=O)(=O)c3ccc(C(C)(C)C)cc3)C2)cc(OC)c1 (configuration not stated) | 0.39%
23 | CNC(=O)n1ccc(C(=O)N2CCCCC2)n1 | 9.53% (active)
24 | Cc1ccc(-c2nc(C3CCCN(S(=O)(=O)c4ccc(Br)s4)C3)no2)cc1 (configuration not stated) | 0.61%
25 | CCOc1ccccc1NC(=O)C12CC3CC(C1)CC(c1ccc(C)cc1)(C3)C2 | 0.03%
26 | CC(=O)OC12CCCN(C1)/C(=C/c1ccncc1)C2 (configuration not stated) | -7.4%
27 | O=C(Nc1cccc(Cl)c1)OC1CC2CC1[C@H]1CCCCN1[C@H]2Cc1ccccc1 (some centres not stated) | -19.3%
28 | C#CCCN([C@H](C(=O)OC)C(C)C)S(=O)(=O)c1ccc(F)cc1Br | -1.82%
29 | O=[N+]([O-])c1cc(C(F)(F)F)ccc1NCCc1ccncc1 | -0.57%
30 | CN(C)S(=O)(=O)c1cccc(NC(=O)COC(=O)c2cc(=O)[nH]c(=O)[nH]2)c1 | 5.81%
31 | COc1ccc(CNC(=O)COC(=O)CCS(=O)(=O)c2ccc(C)cc2)cc1OC | 0.41%
32 | Cc1ccc(-n2c(SCC(=O)Nc3cccc4ccccc34)nnc2-c2ccco2)cc1 | 0.45%
33 | O=C(CN1CCN(C2CCCCC2)CC1)Nc1ccccc1N1CCCCC1 | 10.2% (active)
34 | CN(C)/C=C(/C(=O)c1ccc(F)cc1)S(=O)(=O)c1ccc(F)cc1 | -0.23%
35 | S=c1[nH]nc(-c2cccnc2)n1/N=C/C(Cl)=C\c1ccccc1 | 12.7% (active)
36 | FC(F)(F)c1cnc(Oc2ccccc2-c2nnc(-c3ccc(Cl)cc3)o2)c(Cl)c1 | 12.3% (active)
37 | C[C@@H]1CN([C@H](C)CO)C(=O)CCCn2nncc2CO[C@@H]1CN(C)C(=O)OCc1ccccc1 | 5.09%
38 | COc1ccc(C2(c3ccc(OC)cc3)NC(=O)N(CC(=O)Nc3cc(C)on3)C2=O)cc1 | 0.49%
39 | Cc1c(C(C)c2ccccc2O)[nH]c2ccccc12 (configuration not stated) | -4.04%
40 | COc1ccc(-n2c(SCC(=O)Nc3ccc4c(c3)OCCO4)nnc2-c2ccc(Cl)cc2)cc1 | 2.18%
41 | CCOc1cccc(-c2nnc3sc(COc4ccc(OC)cc4)nn23)c1 | 10.2% (active)
42 | CN1c2ccc(C=O)c3c(C=O)ccc(c23)N(C)C1(C)C | -156%

Row | SMILES | inhibition
43 | CCOC(=O)C1CCN(C(=O)C(C)(C)NC(=O)Nc2ccc(F)c(F)c2)CC1 | 6.44%
44 | COc1ccc(-c2cc(-c3nnc(SCc4ccc([N+](=O)[O-])cc4)n3N)[nH]n2)cc1 | -0.19%
45 | N#CCC[C@H]1CC[C@]2(CCCN(Cc3ccc(Cl)cc3)C2)O1 | -3.24%
46 | O=C(NC1CCC1)c1ccc(C#Cc2cccc(F)c2)c[n+]1[O-] | -0.74%
47 | O=C(N1CCOCC1)N1CC[C@H]2[C@H](CCCN2Cc2ccc(F)cc2)C1 | -1.67%
48 | O=C(CCNC(=O)c1ccc(Br)cc1)Nc1cccc(S(=O)(=O)N2CCCCC2)c1 | -1.23%
49 | COc1ccc(Cn2ccc3ccc(-c4ccc5ccn(Cc6ccccc6C)c5c4)cc32)cc1 | -65%
50 | COc1ccc(CCNC(=O)COC(=O)Cc2ccccc2F)cc1 | 10.7% (active)
51 | FC(F)(F)c1cccc(Cn2ccc3ccc(-c4ccc5ccn(Cc6ccccc6)c5c4)cc32)c1 | -66.4%
52 | O=C(NCc1ccccc1Cl)c1ccc2c(=O)n(CC3CCCO3)c(=S)[nH]c2c1 (configuration not stated) | 2.56%
53 | CN(C(=O)c1ccc(NC(=O)Cc2cccc(NC(=O)C3CCN(C(=O)c4ccccc4)CC3)c2)cc1)C1CC1 | 10.7% (active)
54 | CCOC(=O)C1CCN(C(=O)c2ccccc2N(C)S(=O)(=O)c2ccccc2)CC1 | 12.6% (active)
55 | Cc1ccc(C=O)c([B-](F)(F)F)c1 | 9.66% (active)
56 | COC(=O)[C@]12C[C@H](CC(=O)NCc3cccs3)C(=O)N(CCc3ccc(OC)c(OC)c3)C1=C[C@H](C(C)C)O[C@@H]2C1CC1 | 0.22%
57 | Cc1sc2nc(SCC(=O)c3ccc(O)c(O)c3)n(Cc3ccco3)c(=O)c2c1C | 4.7%
58 | O=C(OC12CCCN(C1)/C(=C/c1ccccc1)C2)c1ccco1 (configuration not stated) | 6.33%
59 | O=C(CSc1nnc(-c2ccccn2)n1-c1ccc(Cl)cc1)Nc1ccccc1-c1ccccc1 | 0.96%
60 | Cc1ccc(-n2c(SCC(=O)Nc3ccc(S(=O)(=O)Nc4nccs4)cc3)nnc2-c2ccncc2)cc1 | -4.02%
61 | Cc1ccc(CSc2nnc(SCC(=O)NN=Cc3cc(Br)ccc3F)s2)cc1 | 1.18%
62 | CCCCCCCCNS(=O)(=O)/C=C/c1cc(C)ccc1CNC(=O)OC(C)(C)C | -1.88%
63 | COc1ccc(C2Nc3ccccc3C(=O)N2Cc2cccs2)cc1COc1c(C)cccc1C (configuration not stated) | -106%

Row | SMILES | inhibition
64 | C=C(C)C#CC(Cc1ccccc1)N(CC1CC1)/C(N)=N/C(=O)OCc1ccccc1 (configuration not stated) | -163%
65 | COC(=O)CC1CCc2cc(C)cc(C(CC(C)C)NC(=O)[C@H](CC(C)C)NC(=O)OCc3ccccc3)c2O1 (some centres not stated) | -1.26%
66 | Cc1ccc(NC(=S)NNC(=O)CSc2nnc(SCc3ccccc3Cl)s2)cc1 | -4.17%
67 | O=S1(=O)c2c(NCc3ccco3)cccc2Oc2ccccc2CN1Cc1cn(Cc2cccc(C(F)(F)F)c2)nn1 | -41.1%
68 | C=CCN(C)CC#Cc1ccccc1 | 1.26%
69 | CS(=O)(=O)N(Cc1ccc(Cl)cc1)c1ccc(C(=O)NCCSCc2ccco2)cc1 | 9.72% (active)
70 | CC(C)Cn1cnc2c1c(=O)n(CC(=O)NN)c(=O)n2Cc1ccccc1 | -18.6%
71 | COC(=O)[C@]12C[C@H](CC(=O)NCc3cccc4ccccc34)C(=O)N(CCc3ccc(OC)c(OC)c3)C1=C[C@H](C1CCCC1)O[C@@H]2C | 4.89%
72 | O=C(CSc1nnc(-c2ccccn2)n1-c1ccccc1)Nc1ccc2cn[nH]c2c1 | 3.11%
73 | Cc1cccc(NC(=O)c2ccc3c(=O)n(CC4CCCO4)c(=S)[nH]c3c2)c1 (configuration not stated) | 10.2% (active)
74 | O=C(CSc1ncn[nH]1)Nc1ccnc2ccccc12 | 0.33%
75 | CC(=O)O[C@@]1(C(C)=O)CCC2[C@H]3C=C(C)C4=CC(=O)CC[C@@]4(C)C3CC[C@]21C (some centres not stated) | -2.78%
76 | C=CC1=C(C(=O)O)N2C(=O)[C@@H](NC(=O)/C(=N/OCC(=O)O)c3csc(N)n3)[C@H]2SC1 | 22.2% (active)
77 | Cc1ccc(-c2csc(N(Cc3ccco3)C(=O)c3cccs3)n2)cc1 | 0.51%
78 | Cc1ccc(-n2c(SCC(=O)Nc3cccc4ccccc34)nnc2-c2ccccn2)cc1 | -0.11%
79 | COCCNc1nc(N)c([N+](=O)[O-])c(N2CCCCCC2)n1 | 7.3%
80 | Cc1cc(C(=O)NNC(=O)c2cccc(S(=O)(=O)N3CCOCC3)c2)c2ccccc2n1 | 1.34%
81 | CC(=O)N1CCN(CC(c2ccccc2)c2ccccc2)CC1 | -0.45%
82 | CC(C)CNS(=O)(=O)CC1NCCc2ccccc21 (configuration not stated) | 1.24%
